Assay results reported in PubChem BioAssay (NCI).
The panel holds about 79,000 compounds, 15% with a hit somewhere; the sample as a whole holds those more often. A number with no mark means an inactive call. Active and inactive are the calls of the source. Cut-off read from the data, not from the text of the source: active = growth inhibition above about 70%; inactive = the rest.

Tests used:
[1] = NCI Yeast Anticancer Drug Screen. Data for the wt1 strain (AID 149);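 note: 0% = growth of vehicle-treated wt1 cultures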; details: S. cerevisiae wt1 strain (SPY 50644) growth inhibition, active compounds read high
In short: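 The wt1 strain was treated with compounds, and growth was compared with vehicle-treated cultures to give inhibition.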

[2] = NCI Yeast Anticancer Drug Screen. Data for the rad50 strain (AID 155);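 note: 0% = growth of vehicle-only cultures of the same strain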; details: S. cerevisiae rad50 strain growth inhibition, active compounds read high
In short: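 Cells are treated with compound, grown, and their growth is then scored against vehicle-only cultures of the same repair-deficient yeast strain.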

[3] = NCI Yeast Anticancer Drug Screen. Data for the mec2-1 strain (AID 157); details: S. cerevisiae mec2-1 strain, active compounds read high
In short: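 Vehicle-treated cultures served as reference for growth inhibition of compound-exposed mec2-1 yeast.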

[4] = NCI Yeast Anticancer Drug Screen. Data for the rad14 strain (AID 159);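 note: 0% = growth of vehicle-treated control cultures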; details: S. cerevisiae rad14 strain growth inhibition, active compounds read high
In short: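 Readout: yeast growth inhibition, referenced to vehicle-only cultures. Strain bears a defined alteration in DNA damage repair.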

[5] = NCI Yeast Anticancer Drug Screen. Data for the sgs1 mgt1 strain (AID 161);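 note: 0% = growth of cultures given vehicle only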; details: S. cerevisiae sgs1 mgt1 strain, active compounds read high
In short: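 Mutant yeast exposed to compound; growth scored against vehicle-only wells.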

[6] = NCI Yeast Anticancer Drug Screen. Data for the CLN2oe strain (AID 163);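 note: 0% = growth of vehicle-only control cultures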; details: S. cerevisiae CLN2oe strain, active compounds read high
In short: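 Inhibition relative to vehicle-treated yeast is reported. Cells: strain with genetic alteration in cell-cycle control, grown with compound.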

[7] = NCI Yeast Anticancer Drug Screen. Data for the cln2 rad14 strain (AID 165);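 note: 0% = growth equal to vehicle treated cultures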; details: S. cerevisiae cln2 rad14 strain, active compounds read high
In short: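 Each compound was tested on cln2 rad14 yeast. Inhibition of growth was calculated against vehicle-exposed controls.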

[8] = NCI Yeast Anticancer Drug Screen. Data for the bub3 strain (AID 167); details: S. cerevisiae bub3 mutant strain, active compounds read high
In short: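 Part of a panel of yeast mutants defective in DNA damage repair or cell cycle regulation. Each strain is grown with compound, and inhibition is calculated relative to solvent-treated cultures.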

[9] = NCI Yeast Anticancer Drug Screen. Data for the wt2 strain (AID 169);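 note: 0% = growth of vehicle-treated yeast cultures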; details: S. cerevisiae wt2 strain growth inhibition, active compounds read high
In short: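 Inhibition of yeast growth was determined after compound treatment, normalised to controls receiving only vehicle.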

[10] = NCI Yeast Anticancer Drug Screen. Data for the mlh1 strain (AID 171);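 note: 0% = growth of vehicle-treated control cultures of the same strain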; details: S. cerevisiae mlh1 strain growth inhibition, active compounds read high
In short: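 Vehicle-normalised growth inhibition of a repair- or checkpoint-altered yeast strain following compound treatment.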

[11] = NCI Yeast Anticancer Drug Screen. Data for the sgs1 strain (AID 173);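 note: 0% = growth of vehicle-only control cultures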; details: S. cerevisiae sgs1 mutant, active compounds read high
In short: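 Screen format: yeast with repair or checkpoint alterations, compound exposure, growth read relative to vehicle.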

[12] = NCI Yeast Anticancer Drug Screen. Data for the mlh1 rad18 strain (AID 175); details: S. cerevisiae mlh1 rad18 strain growth inhibition, active compounds read high
In short: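 Vehicle-treated cultures served as the reference for growth inhibition in a yeast strain carrying DNA damage repair alterations exposed to each compound.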

[13] = NCI Yeast Anticancer Drug Screen. Data for the rad18 strain (AID 177); details: S. cerevisiae rad18 mutant growth inhibition, active compounds read high
In short: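 Test articles were incubated with altered yeast defective in DNA damage repair. Results are given as inhibition of growth versus vehicle.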

[14] = at 5.0 µM (retest, dose inferred, filed as 0.5)
[15] = at 50.0 µM (retest, dose inferred, filed as 5.0)

OC1(c2ccccc2)CC2CCC(C1)N2CCCC(O)(c1ccccc1)c1ccccc1 (centres undefined)
growth inhibition ([1]; at 1.2 µM): 1% | growth inhibition ([1]; at 3.7 µM): 1% | growth inhibition ([1]; at 11.0 µM): 2% | growth inhibition ([1]; at 33.0 µM): 6% | growth inhibition ([1]; at 100.0 µM): 24% | growth inhibition ([2]; at 1.2 µM): -6% | growth inhibition ([2]; at 3.7 µM): -15% | growth inhibition [2, 14]: -8% | growth inhibition ([2]; at 11.0 µM): -13% | growth inhibition ([2]; at 33.0 µM): 21% | growth inhibition [2, 15]: 6% | growth inhibition ([2]; at 50.0 µM): 33.2% | growth inhibition ([2]; at 100.0 µM): 62% | growth inhibition ([3]; at 1.2 µM): 0% | growth inhibition ([3]; at 3.7 µM): 1% | growth inhibition [3, 14]: -10% | growth inhibition ([3]; at 11.0 µM): 4% | growth inhibition ([3]; at 33.0 µM): 18% | growth inhibition [3, 15]: 10% | growth inhibition ([3]; at 50.0 µM): -2.2% | growth inhibition ([3]; at 100.0 µM): 37% | growth inhibition ([4]; at 1.2 µM): 4% | growth inhibition ([4]; at 3.7 µM): 5% | growth inhibition ([4]; at 11.0 µM): 15% | growth inhibition ([4]; at 33.0 µM): 53% | growth inhibition ([4]; at 100.0 µM): 96% (active) | growth inhibition [5, 14]: -2% | growth inhibition [5, 15]: 44% | growth inhibition ([5]; at 50.0 µM): 71.8% (active) | growth inhibition ([6]; at 1.2 µM): -4% | growth inhibition ([6]; at 3.7 µM): -5% | growth inhibition ([6]; at 11.0 µM): -2% | growth inhibition ([6]; at 33.0 µM): 12% | growth inhibition ([6]; at 100.0 µM): 49% | growth inhibition [7, 14]: 1% | growth inhibition [7, 15]: 52% | growth inhibition ([7]; at 50.0 µM): 2.55% | growth inhibition ([8]; at 1.2 µM): 0% | growth inhibition ([8]; at 3.7 µM): 0% | growth inhibition [8, 14]: 8% | growth inhibition ([8]; at 11.0 µM): 5% | growth inhibition ([8]; at 33.0 µM): 30% | growth inhibition [8, 15]: 67% | growth inhibition ([8]; at 50.0 µM): 53.7% | growth inhibition ([8]; at 100.0 µM): 80% (active) | growth inhibition ([9]; at 1.2 µM): -1% | growth inhibition ([9]; at 3.7 µM): -1% | growth inhibition ([9]; at 11.0 µM): 1% | growth inhibition ([9]; at 33.0 µM): 17% | growth inhibition ([9]; at 100.0 µM): 80% (active) | growth inhibition ([10]; at 1.2 µM): 1% | growth inhibition ([10]; at 3.7 µM): 1% | growth inhibition ([10]; at 11.0 µM): 3% | growth inhibition ([10]; at 33.0 µM): 23% | growth inhibition ([10]; at 100.0 µM): 80% (active) | growth inhibition ([11]; at 1.2 µM): 1% | growth inhibition ([11]; at 3.7 µM): 3% | growth inhibition ([11]; at 11.0 µM): 3% | growth inhibition ([11]; at 33.0 µM): 38% | growth inhibition ([11]; at 100.0 µM): 89% (active) | growth inhibition [12, 14]: -7% | growth inhibition [12, 15]: 26% | growth inhibition ([12]; at 50.0 µM): 53.5% | growth inhibition ([13]; at 1.2 µM): 0% | growth inhibition ([13]; at 3.7 µM): -1% | growth inhibition ([13]; at 11.0 µM): 4% | growth inhibition ([13]; at 33.0 µM): 28% | growth inhibition ([13]; at 100.0 µM): 57%

[Pt].c1ccc(P(CCP(c2ccccc2)c2ccccc2)CCP(c2ccccc2)c2ccccc2)cc1
growth inhibition ([2]; at 1.2 µM): -13% | growth inhibition ([2]; at 3.7 µM): 11% | growth inhibition [2, 14]: 22% | growth inhibition ([2]; at 11.0 µM): 23% | growth inhibition ([2]; at 33.0 µM): 94% (active) | growth inhibition [2, 15]: 90% (active) | growth inhibition ([2]; at 50.0 µM): 79% (active) | growth inhibition ([2]; at 100.0 µM): 93% (active) | growth inhibition ([3]; at 1.2 µM): -27% | growth inhibition ([3]; at 3.7 µM): -14% | growth inhibition [3, 14]: -3% | growth inhibition ([3]; at 11.0 µM): 6% | growth inhibition ([3]; at 33.0 µM): 94% (active) | growth inhibition [3, 15]: 94% (active) | growth inhibition ([3]; at 50.0 µM): 85.2% (active) | growth inhibition ([3]; at 100.0 µM): 94% (active) | growth inhibition [5, 14]: 8% | growth inhibition [5, 15]: 90% (active) | growth inhibition ([5]; at 50.0 µM): 82% (active) | growth inhibition [7, 14]: 43% | growth inhibition [7, 15]: 91% (active) | growth inhibition ([7]; at 50.0 µM): 79.2% (active) | growth inhibition ([8]; at 1.2 µM): 8% | growth inhibition ([8]; at 3.7 µM): 4% | growth inhibition [8, 14]: 4% | growth inhibition ([8]; at 11.0 µM): 26% | growth inhibition ([8]; at 33.0 µM): 96% (active) | growth inhibition [8, 15]: 91% (active) | growth inhibition ([8]; at 50.0 µM): 75.7% (active) | growth inhibition ([8]; at 100.0 µM): 95% (active) | growth inhibition [12, 14]: 16% | growth inhibition [12, 15]: 92% (active) | growth inhibition ([12]; at 50.0 µM): 75.8% (active)

CC(C)(Br)C(=O)C(Br)Br
growth inhibition [2, 14]: 97% (active) | growth inhibition [2, 15]: 99% (active) | growth inhibition ([2]; at 50.0 µM): 86.3% (active) | growth inhibition [3, 14]: 100% (active) | growth inhibition [3, 15]: 99% (active) | growth inhibition ([3]; at 50.0 µM): 89% (active) | growth inhibition [5, 14]: 98% (active) | growth inhibition [5, 15]: 99% (active) | growth inhibition ([5]; at 50.0 µM): 89.7% (active) | growth inhibition [7, 14]: 95% (active) | growth inhibition [7, 15]: 99% (active) | growth inhibition ([7]; at 50.0 µM): 88.8% (active) | growth inhibition [8, 14]: 100% (active) | growth inhibition [8, 15]: 99% (active) | growth inhibition ([8]; at 50.0 µM): 88.7% (active) | growth inhibition [12, 14]: 98% (active) | growth inhibition [12, 15]: 98% (active)

Cc1nc(Cl)c(CBr)c(Cl)n1
growth inhibition [2, 14]: 38% | growth inhibition [2, 15]: 99% (active) | growth inhibition ([2]; at 50.0 µM): 67.8% | growth inhibition [3, 14]: 44% | growth inhibition [3, 15]: 100% (active) | growth inhibition ([3]; at 50.0 µM): 70.2% (active) | growth inhibition [5, 14]: 43% | growth inhibition [5, 15]: 100% (active) | growth inhibition ([5]; at 50.0 µM): 32.6% | growth inhibition [7, 14]: 40% | growth inhibition [7, 15]: 100% (active) | growth inhibition ([7]; at 50.0 µM): 33.8% | growth inhibition [8, 14]: 54% | growth inhibition [8, 15]: 100% (active) | growth inhibition ([8]; at 50.0 µM): 52.5% | growth inhibition [12, 14]: 50% | growth inhibition [12, 15]: 99% (active)

CCC[CH2][Pb]([Cl])([CH2]CCC)[CH2]CCC
growth inhibition [2, 14]: 99% (active) | growth inhibition [2, 15]: 98% (active) | growth inhibition ([2]; at 50.0 µM): 88% (active) | growth inhibition [3, 14]: 100% (active) | growth inhibition [3, 15]: 99% (active) | growth inhibition ([3]; at 50.0 µM): 92% (active) | growth inhibition [5, 14]: 100% (active) | growth inhibition [5, 15]: 99% (active) | growth inhibition ([5]; at 50.0 µM): 92.2% (active) | growth inhibition [7, 14]: 98% (active) | growth inhibition [7, 15]: 98% (active) | growth inhibition ([7]; at 50.0 µM): 91.2% (active) | growth inhibition [8, 14]: 100% (active) | growth inhibition [8, 15]: 98% (active) | growth inhibition ([8]; at 50.0 µM): 89.9% (active) | growth inhibition [12, 14]: 99% (active) | growth inhibition [12, 15]: 98% (active)

Br[C](Br)(Br)[Hg][c]1ccccc1
growth inhibition [2, 14]: 99% (active) | growth inhibition [2, 15]: 98% (active) | growth inhibition ([2]; at 50.0 µM): 87.3% (active) | growth inhibition [3, 14]: 100% (active) | growth inhibition [3, 15]: 99% (active) | growth inhibition ([3]; at 50.0 µM): 89.8% (active) | growth inhibition [5, 14]: 100% (active) | growth inhibition [5, 15]: 99% (active) | growth inhibition ([5]; at 50.0 µM): 90% (active) | growth inhibition [7, 14]: 99% (active) | growth inhibition [7, 15]: 98% (active) | growth inhibition ([7]; at 50.0 µM): 89.3% (active) | growth inhibition [8, 14]: 100% (active) | growth inhibition [8, 15]: 99% (active) | growth inhibition ([8]; at 50.0 µM): 89.1% (active) | growth inhibition [12, 14]: 99% (active) | growth inhibition [12, 15]: 98% (active)
